According to PubChem BioAssay (NCATS):
Results filed as inconclusive are left out. A number with no mark means an inactive call. The source made the active and inactive calls. The call rests on the fitted dose curve; in most records, active means well fitted cell-killing curve with a large enough effect; inconclusive means small, poorly fitted or top-dose-only effect; inactive means flat fitted curve, though single readings scatter.

Experiment: Cell Viability - LYMP2-022 (AID 987); further: nearly all actives have a fitted effect of over 55% in size;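 on viability change, negative = cytotoxic: 0% = DMSO alone and full effect = tetraoctylammonium bromide at 92 µM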
Details: LYMP2-022 lymphoblastoid cell viability; series mostly up to 92.2 µM; viability change, negative = cytotoxic: at the top concentration
Method in brief: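 Cytotoxicity read as decreased cellular ATP (CellTiter-Glo luminescence, 30 min room temperature) after 24 hours compound exposure of 2500 lymphoblastoid LYMP2-022 cells/well at 37 C. Concentration-response data fitted with standard Hill equation for AC50.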
Potency means the concentration at half of the fitted maximal effect.

Which Potency does the source give for `Cc1cc(Nc2ccc(O)cc2)ccc1N` here?
The Potency was 31.6 µM (active).

Which “viability change, negative = cytotoxic” value does the source give for `CN(C)c1ccc(C2(c3ccc(N(C)C)cc3)OC(=O)c3cc(N(C)C)ccc32)cc1` here?
The value was -11.7%.

For `O=C(OCC(COC(=O)c1ccccc1)(COC(=O)c1ccccc1)COC(=O)c1ccccc1)c1ccccc1`, which “viability change, negative = cytotoxic” value is on record?
Its value is 0.576%.

With `CC(=O)Nc1ccc(C(=O)CCl)cc1` as the compound, how does the Potency read?
Its Potency is 3.98 µM (active).

Which “viability change, negative = cytotoxic” value does the source give for `Nc1ccc2cc3ccccc3cc2c1` here?
The value was -18%.

For `c1ccc2c(c1)-c1cccc3c1c-2cc1ccccc13`, which “viability change, negative = cytotoxic” value is on record?
Its value is -24.7%.

Which “viability change, negative = cytotoxic” value does the source give for `O=C=Nc1ccc(Cc2ccc(N=C=O)cc2)cc1` here?
Its value is -5.92%.

For `O=[N+]([O-])c1cc([N+](=O)[O-])c2ccc(S(=O)(=O)O)cc2c1O`, which “viability change, negative = cytotoxic” value is on record?
The value was -9.66%.

With `Cc1cc(O)c(C(C)(C)C)cc1Sc1cc(C(C)(C)C)c(O)cc1C` as the compound, how does the Potency read?
Its Potency is 31.6 µM (active).

With `CCC(C)Nc1ccc(NC(C)CC)cc1` (stereo unspecified) as the compound, how does the Potency read?
The Potency was 2.51 µM (active).

For `CNc1ccc(O)cc1`, which Potency is on record?
The Potency was 3.16 µM (active).

For `C=CC(=O)OCCOCCOC(=O)C=C`, which Potency is on record?
Its Potency is 12.6 µM (active).

Which “viability change, negative = cytotoxic” value does the source give for `c1ccc2c(c1)ccc1cc3c(ccc4ccccc43)cc12` here?
The value was -6.94%.

Which “viability change, negative = cytotoxic” value does the source give for `C=C(C)c1ccccc1` here?
Its value is -11.8%.

For `O=C1OC(O)C(C(Cl)Cl)=C1Cl` (stereo unspecified), which Potency is on record?
The Potency was 15.8 µM (active).

Experiment: Cell Viability - LYMP2-024 (AID 988); further: nearly all actives have a fitted effect of over 60% in size;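 on activity change, negative = cytotoxicity: plate controls were DMSO only for no effect and 92 µM tetraoctylammonium bromide for full effect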
Details: LYMP2-024 lymphoblastoid cell viability; series mostly up to 92.2 µM; activity change, negative = cytotoxicity: at the top concentration
Method in brief: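 Cytotoxicity was taken as a decrease in ATP (CellTiter-Glo luminescence) after 24 hr compound exposure at 37 C of LYMP2-024 lymphoblastoid cells, 2500 cells/well. Concentration-response data were fitted to the Hill equation to give AC50.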

Which Potency does the source give for `Cc1cc(Nc2ccc(O)cc2)ccc1N` here?
Its Potency is 25.1 µM (active).

Which “activity change, negative = cytotoxicity” value does the source give for `CN(C)c1ccc(C2(c3ccc(N(C)C)cc3)OC(=O)c3cc(N(C)C)ccc32)cc1` here?
Its value is -1.44%.

Which “activity change, negative = cytotoxicity” value does the source give for `O=C(OCC(COC(=O)c1ccccc1)(COC(=O)c1ccccc1)COC(=O)c1ccccc1)c1ccccc1` here?
Its value is 0.0185%.

For `CC(=O)Nc1ccc(C(=O)CCl)cc1`, which Potency is on record?
Its Potency is 3.16 µM (active).

With `Nc1ccc2cc3ccccc3cc2c1` as the compound, how does the “activity change, negative = cytotoxicity” value read?
The value was -9.39%.

For `c1ccc2c(c1)-c1cccc3c1c-2cc1ccccc13`, which “activity change, negative = cytotoxicity” value is on record?
Its value is -8%.

For `O=C=Nc1ccc(Cc2ccc(N=C=O)cc2)cc1`, which “activity change, negative = cytotoxicity” value is on record?
The value was -13.5%.

Which “activity change, negative = cytotoxicity” value does the source give for `O=[N+]([O-])c1cc([N+](=O)[O-])c2ccc(S(=O)(=O)O)cc2c1O` here?
The value was 1.5%.

With `Cc1cc(O)c(C(C)(C)C)cc1Sc1cc(C(C)(C)C)c(O)cc1C` as the compound, how does the Potency read?
The Potency was 39.8 µM (active).

Which Potency does the source give for `CCC(C)Nc1ccc(NC(C)CC)cc1` (stereo unspecified) here?
Its Potency is 2 µM (active).

For `CNc1ccc(O)cc1`, which Potency is on record?
Its Potency is 2.51 µM (active).

For `C=CC(=O)OCCOCCOC(=O)C=C`, which Potency is on record?
The Potency was 12.6 µM (active).

With `O=C1OC2(c3cc(Br)c(O)c(Br)c3Oc3c2cc(Br)c(O)c3Br)c2c(Cl)c(Cl)c(Cl)c(Cl)c21` as the compound, how does the “activity change, negative = cytotoxicity” value read?
Its value is -23.2%.

For `c1ccc2c(c1)ccc1cc3c(ccc4ccccc43)cc12`, which “activity change, negative = cytotoxicity” value is on record?
The value was -0.0714%.

With `C=C(C)c1ccccc1` as the compound, how does the “activity change, negative = cytotoxicity” value read?
Its value is -1.98%.

For `O=C1OC(O)C(C(Cl)Cl)=C1Cl` (stereo unspecified), which Potency is on record?
The Potency was 12.6 µM (active).
